Assay [1] concerns Plasmodium falciparum Sir2 (PF13_0152, Sir2A). As to the kind of experiment: pfSir2 binders on small-molecule microarrays, primary screen, biochemical, small-molecule microarray, 635 nm fluorescence (AID 1098).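 Note: score merges spot fluorescence intensity with its signal-to-noise ratio.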 The conditions noted are these: small-molecule microarray binding, fluorescence 635 nm; higher = more signal.
Assay [2] in a line: small-molecule microarray binders of probe aDKK1, primary screen, biochemical, biotinylated probe, 635/667 nm fluorescence (AID 1099).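 Note: score merges 667nm spot fluorescence with signal to noise across triplicate slides.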 The conditions noted are these: higher = more signal.
The nature of assay [3]: small-molecule microarray binders of probe aCHRDL2, primary screen, biochemical, biotinylated probe, 635/667 nm fluorescence (AID 1100). The conditions noted are these: higher = more signal.
The nature of assay [4]: splicing luciferase reporter signal modulators, primary screen, spliceosome inhibition project, cell-based, HEK293, splice +/- reporter (AID 1101).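 Note: HEK293 cells carrying a splicing-competent luciferase reporter gene; test concentration not given here.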 To be noted: luminescence, 24 h, higher = more signal, called active from +8 up or from −8 down.
Assay [5] deals with Fibroblast growth factor 10 (Homo sapiens) (UniProt O15520). Briefly: FGF10 binders on small-molecule microarrays, primary screen, biochemical, small-molecule microarray, 635 nm fluorescence (AID 1102). The conditions noted are these: FGF10 binding, fluorescence 635 nm, higher = more signal.
Assay [6] deals with glycogen synthase kinase-3 (GSK3A per assay name; protocol says GSK3B). Briefly: GSK3 binders on small-molecule microarrays, primary screen, biochemical, small-molecule microarray, 635 nm fluorescence, GSK3A (AID 1103). Note: the record names both GSK3A and GSK3B. To be noted: small-molecule microarray binding, fluorescence 635 nm; higher = more signal.
The target of assay [7] is Epidermal growth factor receptor (Homo sapiens) (UniProt P00533). As to the kind of experiment: EGFR binders on small-molecule microarrays, primary screen, biochemical, small-molecule microarray, 635 nm fluorescence (AID 1104).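 Note: score merges 667 nm emission intensity with spot signal to noise over triplicate slides.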 To be noted: EGFR binding, higher = more signal.
Assay [8] concerns the target Follistatin-related protein 3 (Homo sapiens) (UniProt O95633). As to the kind of experiment: FSTL3 binders on small-molecule microarrays, primary screen, biochemical, small-molecule microarray, 635 nm fluorescence (AID 1105).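 Note: score merges emission near 667 nm and signal to noise per printed spot across three slides.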 To be noted: FSTL3 binding, higher = more signal.
Assay [9] concerns the target Dickkopf-related protein 1 (Homo sapiens) (UniProt O94907). As to the kind of experiment: DKK1 binders on small-molecule microarrays, primary screen, biochemical, small-molecule microarray, 635 nm fluorescence scan (AID 1106).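 Note: score merges emission near 667 nm with signal to noise over three replicate slides.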 The conditions noted are these: DKK1 binding, higher = more signal.
For assay [10], the system named is Inhibin beta A chain (activin A). As to the kind of experiment: INHBA (activin A) binders on microarrays, primary screen, biochemical, small-molecule microarray, 635 nm fluorescence scan (AID 1107).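 Note: mouse activin A protein probed at 4.33 µg/mL on printed slides; score merges bound-protein fluorescence near 667 nm with spot signal-to-noise.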 To be noted: small-molecule microarray binding, higher = more signal.
The test system of assay [11] is Human papillomavirus type 1a protein E7 (residues 44-93). As to the kind of experiment: HPV1a E7 fragment binders on microarrays, primary screen, biochemical, small-molecule microarray, residues 44-93, 635 nm fluorescence (AID 1108).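 Note: E7 fragment applied at 1 µg/mL in TBST for 1 h at 4 C; score combines spot fluorescence with its signal to noise ratio.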 To be noted: small-molecule microarray binding, fluorescence 635 nm; higher = more signal.
Assay [12] can be described thus: modulators of HCV replicon luciferase signal, primary screen, HCV replication inhibitor project, Huh7 cells, luciferase reporter (AID 1109).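 Note: huh7 hepatoma cells harbouring a luciferase neomycin HCV replicon reporter; luciferase luminescence as measure of HCV replicon replication; test concentration not given here.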 The conditions noted are these: 48 h, higher = more signal. Background: In antiviral work, replicon cells carry a viral genome segment that copies itself.
Assay [13] has as its target Left-right determination factor 2 (Homo sapiens) (UniProt O00292). Briefly: LEFTY2 binders on small-molecule microarrays, primary screen, biochemical, small-molecule microarray, 635 nm fluorescence scan (AID 1110). To be noted: LEFTY2 binding, higher = more signal.
The target of assay [14] is Calmodulin-1 (Homo sapiens) (UniProt P0DP23). Briefly: CALM1 binders on microarrays, EGTA buffer, profiling panel, biochemical, small-molecule microarray, Cy5-labelled CALM1 (AID 1111).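 Note: labelled calmodulin applied in Tris saline Tween buffer holding calcium plus EGTA and DTT.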 The conditions noted are these: Cy5-CALM1 binding fluorescence, higher = more signal.
Assay [15] shares this target. Briefly: calcium-bound CALM1 binders on microarrays, profiling panel, artefact control for SMM control-protein annotation, biochemical, small-molecule microarray, Cy5-labelled CALM1, plus calcium (AID 1112).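 Note: score merges spot fluorescence with signal to noise from triplicate slides.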 The conditions noted are these: Cy5-CALM1 binding fluorescence, higher = more signal.
Assay [16] in a line: small-molecule microarray binders of probe aWnt5a, primary screen, biochemical, biotinylated probe, 635/667 nm fluorescence (AID 1113).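 Note: score merges 667 nm fluorescence intensity with signal-to-noise per printed feature.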 The conditions noted are these: higher = more signal.
Assay [17] is described as follows: small-molecule microarray binders of probe aShh, primary screen, biochemical, biotinylated probe, 635/667 nm fluorescence (AID 1114).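 Note: probe is biotin-labelled aShh protein from a stem cell growth factor screen; measures binding of labelled protein to compounds printed on the slide; score merges feature fluorescence at 667 nm with signal-to-noise.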 To be noted: higher = more signal.
Assay [18] can be described thus: small-molecule microarray binders of probe aNog, primary screen, biochemical, biotinylated probe, 635/667 nm fluorescence (AID 1115).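 Note: probe is biotinylated aNog protein used at 0.15 µg/mL for 1 h at 4 C; z-score combines 667 nm fluorescence of each spot with its signal to noise.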 The conditions noted are these: higher = more signal.
The target of assay [19] is Torsin-1A-interacting protein 1 (Homo sapiens) (UniProt Q5JTV8). As to the kind of experiment: LAP1 binders from COS7 cell lysate, primary screen, small-molecule microarray, 635/667 nm fluorescence (AID 1116). The conditions noted are these: COS7-hLAP1 lysate binding, 635 nm fluorescence, higher = more signal.
Assay [20] concerns the target Alpha-bungarotoxin (Bungarus multicinctus) (UniProt P60615). As to the kind of experiment: alpha-bungarotoxin binders on microarray, profiling panel, artefact control for SMM control protein annotation, biochemical, small-molecule microarray, Alexa647 label, 635/667 nm fluorescence (AID 1117). To be noted: alpha-BTX-A647 binding fluorescence, higher = more signal.

Molecules are shown by their SMILES. The source made the active and inactive calls.

Sequence of Fibroblast growth factor 10 (Homo sapiens) (O15520 whole entry, looked up): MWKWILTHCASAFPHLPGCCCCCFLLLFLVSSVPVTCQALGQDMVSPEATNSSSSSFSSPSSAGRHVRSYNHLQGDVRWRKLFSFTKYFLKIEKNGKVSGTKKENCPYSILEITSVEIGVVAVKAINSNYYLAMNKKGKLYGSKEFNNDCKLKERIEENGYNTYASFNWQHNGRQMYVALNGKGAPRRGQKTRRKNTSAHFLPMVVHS
Sequence of Follistatin-related protein 3 (Homo sapiens) (O95633 whole entry, looked up): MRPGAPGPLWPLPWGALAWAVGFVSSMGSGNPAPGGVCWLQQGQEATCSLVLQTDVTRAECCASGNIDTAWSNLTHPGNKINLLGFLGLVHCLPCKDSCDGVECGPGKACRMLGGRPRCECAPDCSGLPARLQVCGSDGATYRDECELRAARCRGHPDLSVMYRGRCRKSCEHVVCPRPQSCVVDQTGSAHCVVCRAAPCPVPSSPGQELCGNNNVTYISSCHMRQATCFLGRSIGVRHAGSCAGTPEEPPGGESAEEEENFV
Sequence of Dickkopf-related protein 1 (Homo sapiens) (O94907 whole entry, looked up): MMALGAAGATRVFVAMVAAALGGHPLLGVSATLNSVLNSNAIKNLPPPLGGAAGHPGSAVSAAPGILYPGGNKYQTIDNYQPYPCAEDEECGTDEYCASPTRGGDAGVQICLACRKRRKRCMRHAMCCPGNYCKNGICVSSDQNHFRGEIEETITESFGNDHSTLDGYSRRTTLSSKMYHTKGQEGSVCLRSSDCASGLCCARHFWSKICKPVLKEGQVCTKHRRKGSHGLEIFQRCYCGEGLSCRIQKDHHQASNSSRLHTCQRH
Sequence of Alpha-bungarotoxin (Bungarus multicinctus) (P60615 whole entry, looked up): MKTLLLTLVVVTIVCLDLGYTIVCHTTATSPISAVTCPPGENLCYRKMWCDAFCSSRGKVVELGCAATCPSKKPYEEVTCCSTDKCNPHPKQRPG
Sequence of Torsin-1A-interacting protein 1 (Homo sapiens) (Q5JTV8 whole entry, looked up): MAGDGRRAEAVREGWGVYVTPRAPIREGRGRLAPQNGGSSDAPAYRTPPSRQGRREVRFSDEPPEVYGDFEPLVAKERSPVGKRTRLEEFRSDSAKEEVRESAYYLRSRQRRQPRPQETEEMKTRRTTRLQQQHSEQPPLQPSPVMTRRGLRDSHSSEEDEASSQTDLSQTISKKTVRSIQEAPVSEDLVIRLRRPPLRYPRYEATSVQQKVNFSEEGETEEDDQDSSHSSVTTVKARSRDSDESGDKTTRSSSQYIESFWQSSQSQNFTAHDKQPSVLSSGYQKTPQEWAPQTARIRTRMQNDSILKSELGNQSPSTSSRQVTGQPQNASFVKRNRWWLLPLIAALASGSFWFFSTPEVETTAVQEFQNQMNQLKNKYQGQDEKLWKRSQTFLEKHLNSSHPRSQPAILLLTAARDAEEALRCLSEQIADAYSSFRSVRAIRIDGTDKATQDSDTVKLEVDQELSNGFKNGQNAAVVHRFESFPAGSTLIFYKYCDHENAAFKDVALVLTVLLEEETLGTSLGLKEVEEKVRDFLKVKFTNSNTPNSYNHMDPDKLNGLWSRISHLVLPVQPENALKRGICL
Sequence of Epidermal growth factor receptor (Homo sapiens) (P00533 whole entry, looked up): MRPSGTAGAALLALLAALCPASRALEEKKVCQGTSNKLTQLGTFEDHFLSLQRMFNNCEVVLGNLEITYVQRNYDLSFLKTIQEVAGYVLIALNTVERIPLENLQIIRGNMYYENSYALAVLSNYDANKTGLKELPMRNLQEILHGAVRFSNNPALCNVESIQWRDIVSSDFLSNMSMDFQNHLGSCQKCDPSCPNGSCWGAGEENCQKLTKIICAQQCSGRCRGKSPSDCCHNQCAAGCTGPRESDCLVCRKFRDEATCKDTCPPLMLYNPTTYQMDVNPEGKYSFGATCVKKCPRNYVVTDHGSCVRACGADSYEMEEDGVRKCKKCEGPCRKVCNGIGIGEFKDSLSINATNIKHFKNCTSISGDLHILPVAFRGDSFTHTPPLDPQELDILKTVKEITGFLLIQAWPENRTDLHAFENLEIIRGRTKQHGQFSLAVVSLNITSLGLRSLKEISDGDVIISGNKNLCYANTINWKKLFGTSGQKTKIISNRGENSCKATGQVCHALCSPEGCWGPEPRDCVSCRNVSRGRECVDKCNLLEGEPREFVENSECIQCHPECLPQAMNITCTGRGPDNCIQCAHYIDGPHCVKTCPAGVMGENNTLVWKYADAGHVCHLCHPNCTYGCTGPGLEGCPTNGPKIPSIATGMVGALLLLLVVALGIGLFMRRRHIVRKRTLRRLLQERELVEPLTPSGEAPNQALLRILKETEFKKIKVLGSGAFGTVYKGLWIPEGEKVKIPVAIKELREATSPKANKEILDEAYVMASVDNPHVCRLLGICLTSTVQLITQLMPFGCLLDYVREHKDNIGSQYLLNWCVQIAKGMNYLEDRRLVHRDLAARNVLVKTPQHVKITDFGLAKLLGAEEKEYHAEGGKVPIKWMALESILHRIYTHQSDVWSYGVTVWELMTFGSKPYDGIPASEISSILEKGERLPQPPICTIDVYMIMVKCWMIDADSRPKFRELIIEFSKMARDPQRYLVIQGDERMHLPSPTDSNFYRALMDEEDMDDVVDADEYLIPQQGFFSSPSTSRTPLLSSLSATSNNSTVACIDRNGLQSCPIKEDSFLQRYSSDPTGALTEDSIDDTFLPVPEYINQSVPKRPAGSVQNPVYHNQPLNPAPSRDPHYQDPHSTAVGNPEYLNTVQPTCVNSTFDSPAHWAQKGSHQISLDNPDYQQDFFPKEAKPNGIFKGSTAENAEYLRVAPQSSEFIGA
Sequence of Left-right determination factor 2 (Homo sapiens) (O00292 whole entry, looked up): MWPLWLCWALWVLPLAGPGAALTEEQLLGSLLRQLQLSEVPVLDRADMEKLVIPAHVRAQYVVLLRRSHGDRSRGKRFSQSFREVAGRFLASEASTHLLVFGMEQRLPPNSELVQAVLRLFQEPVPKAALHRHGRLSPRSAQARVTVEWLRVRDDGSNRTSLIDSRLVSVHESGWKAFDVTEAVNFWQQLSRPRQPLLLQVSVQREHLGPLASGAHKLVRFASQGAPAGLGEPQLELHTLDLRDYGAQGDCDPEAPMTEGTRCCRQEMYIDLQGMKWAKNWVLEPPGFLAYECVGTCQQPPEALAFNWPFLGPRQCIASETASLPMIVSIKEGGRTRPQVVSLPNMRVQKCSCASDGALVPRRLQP

With `Cc1ccc2[nH]c3nc(CCCn4ccnc4-c4ccccc4)nnc3c2c1`, the composite z-score in assay [1] is 0.663; in assay [2], -0.28; in assay [3] it was -0.0165; in [5], 0.632; in [6] it was 1.22; in assay [7], 0.32. In addition, the composite z-score in assay [8] was 1.31; in [9] it was 0.869; in [10] it was -0.739; in assay [11] it was 0.0596; in assay [13], 0.635; in assay [14] it was 0.308. Moreover, the composite z-score was -1.02 in assay [15]; -0.101 in assay [16]; 0.191 in assay [17]; -0.344 in assay [18]; 0.666 in assay [19]; 0.335 in [20]. The z-score was -0.128 (inactive) in assay [4] and -0.544 in [12].

For the compound `O=C1C[C@@H](O)[C@@H](O)[C@@H]2[C@@H]3C(=O)N(C4CCCCC4)C(=O)[C@@H]3CC[C@@H]12`, the composite z-score was 0.607 in assay [1]; -0.28 in assay [2]; -0.504 in assay [3]; 1.11 in assay [5]; 0.235 in assay [6]; 0.613 in assay [7]. Further, the composite z-score in assay [8] was 0.59; in assay [9], 0.555; in assay [10] it was -0.156; in assay [11] it was 0.242; in [13], 0.697; in [14] it was -0.0958. For the same compound, the composite z-score in [15] is -0.397; in assay [16], -0.177; in assay [17], 0.0898; in [18] it was -0.104; in assay [19], 0.462; in assay [20], 0.882. The figures for the z-score in [4] and in assay [12] were 0.602 (inactive) and -0.331, respectively.

For `C=CC[C@@H]1C=C[C@H](ON=C(C)CCN2CCCc3nc(C)c(C)cc32)[C@@H](CO)O1`, the composite z-score came out at 1.14 in [1]; 0.381 in [2]; 0.331 in assay [3]; 1.01 in assay [5]; 1.15 in assay [6]; 0.759 in [7]. Also, the composite z-score is 1.47 in [8]; 1.32 in assay [9]; 2.04 in assay [10]; 0.298 in assay [11]; 1.14 in assay [13]; -0.0351 in assay [14]. Besides, the composite z-score in assay [15] was -1.43; in assay [16] it was 0.264; in [17] it was 0.586; in assay [18], 0.525; in [19], 1.83; in assay [20], 0.366. In addition, the z-score is 0.0487 (inactive) in assay [4] and -0.839 in assay [12].

In the case of `O=C(NN=C1C[C@@H](O)[C@@H](O)[C@@H]2[C@@H]3C(=O)N(Cc4ccccc4)C(=O)[C@@H]3CC[C@H]12)OCc1ccccc1`, the composite z-score was -0.944 in [1]; -0.427 in assay [2]; -0.47 in [3]; 0.773 in assay [5]; 0.256 in [6]; 0.39 in assay [7]. The composite z-score in assay [8] is 0.315; in assay [9], 0.698; in [10], -0.0371; in assay [11], -0.401; in assay [13], 0.524; in assay [14], -0.293. The composite z-score in assay [15] is -0.406; in [16], -0.124; in assay [17], -0.2; in [18] it was 0.0313; in assay [19], 0.305; in [20] it was -0.016. For the same compound, the z-score in assay [4] is -0.865 (inactive); in assay [12], 0.0011.

In the case of `CCN1C(=O)[C@H]2[C@H]3[C@H](O)[C@H](O)CC(=NNC(=O)OCc4ccccc4)[C@H]3CC[C@H]2C1=O`, the composite z-score is -0.0508 in assay [1]; 0.0829 in assay [2]; 0.877 in assay [3]; 0.186 in assay [5]; -0.493 in assay [6]; -0.198 in assay [7]. Also, the composite z-score in assay [8] was -0.0353; in assay [9], -0.26; in assay [10], 0.0251; in assay [11] it was 0.663; in assay [13], 0.227; in assay [14] it was -0.307. Also, the composite z-score in [15] is -0.767; in assay [16] it was -0.0459; in assay [17] it was 0.0637; in [18] it was -0.452; in assay [19], 0.185; in assay [20] it was 0.504. Moreover, the z-score was -0.45 (inactive) in [4] and -0.0788 in assay [12].

On to `CC(CCN1CCCCc2nc(C)c(C)cc21)=NO[C@@H](C)c1cc(-c2c(C)cc(C)cc2C)no1`, for which the composite z-score in [1] was 1.41; in assay [2], -0.422; in assay [3] it was 0.27; in [5], -0.488; in [6], -1.05; in assay [7], -1.51. Moreover, the composite z-score is -1.35 in assay [8]; -0.0396 in [9]; 0.823 in [10]; -0.384 in assay [11]; -0.747 in assay [13]; -0.901 in assay [14]. Further, the composite z-score was -0.891 in assay [15]; -0.152 in [16]; -0.221 in [17]; -0.298 in assay [18]; 0.0623 in assay [19]; -0.664 in [20]. In addition, the z-score was 0.673 (inactive) in assay [4] and -1.56 in [12].
